# Data reported in PubChem BioAssay (NCI).
# About 83,000 compounds went through this panel and 20% of them were active in at least one assay; those are over-represented in the sample as a whole.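 Cell lines were cultured in 96-well plates, exposed to a single compound concentration, and assessed for percent growth 48 hours later.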 Values without a mark were called inactive. Calls of active or inactive are those of the source. The calls were made as follows: active = growth percent below 10; inactive = the rest.
# Experiments:
# Experiment in all cases: NCI-60 one-dose screen, 48 h (100 = growth as untreated, 0 = no growth, -100 = all killed)
# Settings in all cases: 10 µM
# RPMI-8226 leukemia = system: RPMI-8226 leukemia
# OVCAR-8 ovarian = system: OVCAR-8 ovarian
# OVCAR-5 ovarian = system: OVCAR-5 ovarian
# OVCAR-4 ovarian = system: OVCAR-4 ovarian
# SK-OV-3 ovarian = system: SK-OV-3 ovarian
# IGROV1 ovarian = system: IGROV1 ovarian
# OVCAR-3 ovarian = system: OVCAR-3 ovarian
# HS 578T breast = system: HS 578T breast
# NCI/ADR-RES ovarian = system: NCI/ADR-RES ovarian
# T-47D breast = system: T-47D breast
# BT-549 breast = system: BT-549 breast
# MDA-MB-435 melanoma = system: MDA-MB-435 melanoma
# SW-620 colon = system: SW-620 colon
# MCF7 breast = system: MCF7 breast
# HCT-116 colon = system: HCT-116 colon
# HCC-2998 colon = system: HCC-2998 colon
# KM12 colon = system: KM12 colon
# MDA-MB-468 breast = system: MDA-MB-468 breast
# SR leukemia = system: SR leukemia
Structure (SMILES),growth (RPMI-8226 leukemia),growth (OVCAR-8 ovarian),growth (OVCAR-5 ovarian),growth (OVCAR-4 ovarian),growth (SK-OV-3 ovarian),growth (IGROV1 ovarian),growth (OVCAR-3 ovarian),growth (HS 578T breast),growth (NCI/ADR-RES ovarian),growth (T-47D breast),growth (BT-549 breast),growth (MDA-MB-435 melanoma),growth (SW-620 colon),growth (MCF7 breast),growth (HCT-116 colon),growth (HCC-2998 colon),growth (KM12 colon),growth (MDA-MB-468 breast),growth (SR leukemia)
O=c1oc2ccc(-c3ccc(F)cc3F)cc2c(=O)n1-c1ccc(F)cc1,-26.9% (active),14.7%,50.8%,10.8%,-11% (active),23.5%,3.4% (active),-0.922% (active),-16.9% (active),-20.5% (active),-25.8% (active),0.996% (active),10.2%,-4.67% (active),8.96% (active),7.52% (active),-0.662% (active),-29.8% (active),–
O=C(Nc1cccc(C(F)(F)F)c1)c1cncc(C#Cc2cnc3cccnn23)c1,–,41%,56.3%,64.9%,–,41.6%,43.7%,45.7%,16.6%,13.5%,15.4%,25.6%,34.3%,8.36% (active),15.4%,46.9%,7.46% (active),47.8%,9.35% (active)
CC1(c2ccccc2)NC(=O)N(CC(=O)Nc2ccc(C(=O)/C=C/c3ccc(Cl)cc3)cc2)C1=O (configuration not stated),–,17.7%,–,24.8%,66%,-19.8% (active),-69.9% (active),48.9%,48.9%,10.4%,1.57% (active),-76.4% (active),-58.9% (active),–,-69.1% (active),-99.1% (active),-81.4% (active),–,-13.3% (active)
COc1ccc2nc(Cl)c(-c3cc(-c4ccccc4)nc(N)n3)cc2c1,-27% (active),-68.4% (active),51.4%,83.7%,95.1%,52.5%,12.1%,59.3%,-43.1% (active),30.6%,-11.1% (active),45.5%,-60.2% (active),4.28% (active),-92.1% (active),62.6%,-0.39% (active),–,–
COc1ccc2nc(Cl)c(-c3cc(-c4ccccc4)nc(=S)[nH]3)cc2c1,71.7%,68.2%,95.1%,90.1%,37.4%,79%,80.8%,31.7%,40.9%,76.4%,14.7%,-27.6% (active),78.9%,65%,66.4%,97.3%,76.8%,–,–
[2H]C([2H])([2H])Oc1ccc2ncc(C#Cc3cncc(C(=O)Nc4ccc(CN5CCN(C)CC5)c(C(F)(F)F)c4)c3)n2n1,–,-25.7% (active),-92.9% (active),-34.6% (active),-58.4% (active),-62.5% (active),-78.8% (active),-47.9% (active),–,-24.5% (active),-57.5% (active),-67.2% (active),-67.8% (active),-61% (active),-29.5% (active),-84.8% (active),-94.1% (active),-90.3% (active),-9.99% (active)
COC(=O)C(Cc1ccc(O)c(O)c1)NC(=O)C(CSC/C=C(\C)CCCC(C)CCCC(C)CCCC(C)C)NC(C)=O (configuration not stated),-5.06% (active),10.8%,28%,19.7%,41.7%,17.4%,34.8%,25.5%,73.8%,-0.796% (active),23.3%,30%,19.8%,24.4%,21.2%,19.3%,16.4%,6.4% (active),–
O=C(c1ccc(Cl)cc1)C1[C@H](c2ccccc2Br)[C@@H](c2ccccc2)NC12C(=O)Nc1ccc(Br)cc12 (some centres not stated),7% (active),13.7%,19.2%,23.2%,36.2%,21.2%,-8.88% (active),12%,-67% (active),21.3%,54.8%,-39.7% (active),7.29% (active),-2.68% (active),3.99% (active),-13.2% (active),11.8%,-39.8% (active),–
CN(C)c1ccc(/C=C/c2nc3ccccc3c(=O)n2CC(=O)Nc2ccc(Cl)cc2)cc1,88.1%,2.8% (active),75.4%,7.27% (active),84.8%,88.3%,42.2%,17.1%,22.4%,75.1%,26.6%,68.8%,61.9%,27.9%,56.8%,68%,55.1%,31.3%,–
CO[C@H]1CSS[C@@H]1Cn1nc(-c2ccc(Oc3ccccc3)cc2)c2c(N)ncnc21,36.4%,48.2%,28.5%,50.2%,-1.28% (active),29.4%,61.2%,28.4%,42.6%,2.61% (active),4.49% (active),-46.5% (active),66.4%,10.2%,7.35% (active),14%,17.5%,-21.2% (active),–
O=S(=O)(Nc1ncccn1)c1ccc(-n2c(-c3ccc(Br)cc3)nc(-c3ccccc3)c2-c2ccccc2)cc1,33.8%,50.5%,70.5%,57.7%,76.4%,51.6%,48.2%,20.4%,33.6%,2.77% (active),8.3% (active),42.7%,48.5%,28.6%,34.5%,39.7%,27.7%,24.3%,–
CONC[C@]1(C)C=C2C(=O)[C@](C)(O)C3(CC3)C(C)=C2[C@H]1O,54.3%,-6.95% (active),-44.2% (active),-17.4% (active),-14.4% (active),-15.4% (active),-20.4% (active),-12.4% (active),-58.3% (active),0.0161% (active),-63.6% (active),-84.7% (active),3.2% (active),-36.3% (active),14.5%,-76.9% (active),7.08% (active),-90.8% (active),–
COc1ccc(-c2cc(C(=O)N=Nc3c(O)[nH]c4ccccc34)c3ccccc3n2)cc1,–,-28.6% (active),18.2%,-36.7% (active),80.9%,-62.5% (active),-93.2% (active),31.1%,-14.4% (active),12.1%,72.9%,0.986% (active),-30.2% (active),-49.6% (active),-43.3% (active),-16.4% (active),-11.1% (active),-31.7% (active),22.8%
CCCCSc1nc(Nc2ccc(/C(C)=N/NC(N)=S)cc2)c(C#N)c(-c2ccccc2)n1,47.3%,15.1%,60.4%,5.32% (active),108%,57.6%,13.4%,43.6%,25.3%,45.9%,31.1%,65.4%,56.8%,30.7%,24.6%,53.1%,72.4%,–,–
CNC(=O)c1cccc(N2CCc3c2ccc(NC(=O)Nc2ccc(N4CCN(C)CC4)c(C(F)(F)F)c2)c3F)c1,-41.1% (active),-83.4% (active),-85.1% (active),-86.1% (active),45.3%,-91.7% (active),-80% (active),-1.44% (active),-79.2% (active),94.5%,11.6%,-96.1% (active),-71.7% (active),-79.8% (active),-95.3% (active),-94.1% (active),-88.1% (active),90.4%,–
O=C1NC(=NC23CC4CC(CC(C4)C2)C3)N/C1=C\c1ccc2ncoc2c1,-4.5% (active),13.4%,-14.4% (active),13.4%,26.8%,3.59% (active),24.1%,-0.689% (active),4.58% (active),-0.573% (active),-20.6% (active),16.8%,9.67% (active),1.42% (active),27.6%,-5.81% (active),4.28% (active),-60% (active),–
COc1ccc(CCN2C(=O)/C(=C/c3csc(C#N)n3)SC2=S)cc1OC,-7.56% (active),69.2%,116%,66.3%,107%,90.7%,-17.7% (active),66.3%,93.3%,-7.6% (active),24.5%,23.5%,-20.5% (active),-15.9% (active),-69.1% (active),116%,35%,–,–
